Screening data: PubChem, several laboratories
BoNT-F LC inh – BoNT/F light chain protease inhibitors, primary screen, biochemical, flow cytometry, MLPCN library. Botulinum neurotoxin type F light chain protease (Clostridium botulinum). Multiplex microsphere protease cleavage assay. inhibition, % at 10 µM. 360,000 tested, 0.22% active. AID 588497, 2011; in the data active means inhibition above about 35%, passing the limit was not always enough; inconclusive means no clear call, values can overlap the other calls
Anthrax LF prot – Bacillus anthracis LF protease inhibitors, primary screen, biochemical, multiplex microsphere, MLPCN library | AID 588501, 2011 | multiplex microsphere protease cleavage assay | Lethal factor (Bacillus anthracis), P15917 | inhibition, % at 10 µM | 360,000 tested, 0.12% active
Target sequence (P15917 whole entry, looked up): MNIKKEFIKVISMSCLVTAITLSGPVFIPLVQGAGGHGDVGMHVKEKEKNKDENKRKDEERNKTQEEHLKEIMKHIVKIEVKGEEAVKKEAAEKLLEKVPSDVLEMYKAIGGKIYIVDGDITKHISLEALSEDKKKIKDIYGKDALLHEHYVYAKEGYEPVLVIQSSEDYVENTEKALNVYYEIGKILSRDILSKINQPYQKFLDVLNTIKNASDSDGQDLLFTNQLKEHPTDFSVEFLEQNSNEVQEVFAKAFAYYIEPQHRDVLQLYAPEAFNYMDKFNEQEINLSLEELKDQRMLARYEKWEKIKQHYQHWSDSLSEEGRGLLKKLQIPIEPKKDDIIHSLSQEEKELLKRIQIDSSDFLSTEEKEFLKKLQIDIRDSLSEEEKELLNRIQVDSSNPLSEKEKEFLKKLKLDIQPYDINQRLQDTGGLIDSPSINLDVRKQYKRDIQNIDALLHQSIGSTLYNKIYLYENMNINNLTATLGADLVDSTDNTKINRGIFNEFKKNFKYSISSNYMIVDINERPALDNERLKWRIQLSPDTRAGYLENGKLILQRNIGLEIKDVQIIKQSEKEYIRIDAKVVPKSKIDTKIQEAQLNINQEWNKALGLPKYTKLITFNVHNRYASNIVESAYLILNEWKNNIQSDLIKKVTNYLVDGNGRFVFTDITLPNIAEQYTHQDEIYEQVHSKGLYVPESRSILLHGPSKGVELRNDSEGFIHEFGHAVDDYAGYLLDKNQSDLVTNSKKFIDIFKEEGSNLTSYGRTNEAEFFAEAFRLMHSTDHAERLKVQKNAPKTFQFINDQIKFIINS
PriA SSB inh – inhibitors of Klebsiella pneumoniae PriA binding to SSB C-terminal tail, primary screen, biochemical, AlphaScreen. AlphaScreen SSBct-PriA binding, biotinylated peptide. 430,000 tested, 0.6% active. AID 1272365, 2023. PriA–SSB C-terminal tail interaction (Klebsiella pneumoniae). inhibition, % at 33 µM; in the data active means inhibition mostly above about 37%, no sharp cut-off; inactive means mostly below about 20%
BoNT-A LC inh2 – BoNT/A light chain protease inhibitors, primary screen, biochemical, flow cytometry, MLPCN library; multiplex microsphere protease substrate cleavage; inhibition, % at 10 µM; 360,000 tested, 0.17% active
Bead autofluor – flagged as autofluorescent in microsphere protease counterscreen; fluorescence intensity (no concentration beside the values); compound autofluorescence counterscreen, microsphere flow cytometry; stronger effect = higher value; 360,000 tested, 3.1% active; in the data active means fluorescence intensity above about 16000; inconclusive means no clear call, values can overlap the other calls
Hits are given with their value; n = inactive; u = inconclusive; x = no result shown; ! = a repeat was not active. A selection: hits, their analogues and other compounds. The true share with any hit is near 3.1%. Unless noted, no stated cut-off is given here; in the data, active means inhibition above about 30%; inconclusive means no clear call, values can overlap the other calls; inactive means below that.

SMILES	BoNT-F LC inh	Anthrax LF prot	PriA SSB inh	BoNT-A LC inh2	Bead autofluor
O=C(NCc1nn(C2CCCC2)c2c1COCC2)c1ccc2nsnc2c1	x	x	n	x	x
Cc1cccc(-c2nnc3n2N=C(c2ccccc2)CS3)c1	n	n	n	u	20710
COc1cc(OC)cc(-c2noc(Cn3cnc4c(nnn4Cc4cccc(C)c4)c3=O)n2)c1	x	x	n	x	x
COc1ccccc1NC(=O)Nc1ccc2c(c1)OCCO2	n	n	n	n	n
Clc1cccc(-c2[nH]ncc2-c2ccncn2)c1	x	x	n	x	x
CCOc1ccccc1NC(=O)NCCn1nc(-c2ccccn2)cc1C1CC1	x	x	n	x	x
CN1CCC(CNS(=O)(=O)c2ccc3c(c2)CCCC3)CC1	x	x	n	x	x
Cc1[nH]nc(-c2nn3c(-c4ccccn4)nnc3s2)c1Br	x	x	67	x	x
O=c1nc(/C=C/c2cccn2-c2ccc([N+](=O)[O-])cc2)cc(C(F)(F)F)[nH]1	n	n	n	n	n
Cn1nnnc1SCC(=O)c1ccc2c(c1)OCCO2	n	n	n	n	n
CCN1CCN(C2=CC3=CC(=C(C#N)C#N)CCC3CC2)CC1 (stereo not given)	48	n	n	n	30604
Cc1ccc(S(=O)(=O)N2CCN(CC(=O)NN=C/C(Cl)=C/c3ccccc3)CC2)cc1	x	x	n	x	x
CSc1ccc([C@@H](O)CNC(=O)c2cncc(Br)c2)cc1	x	x	n	x	x
CCCN1CCc2c(sc3nc(SCC)n(-c4ccccc4)c(=O)c23)C1	n	n	n	34	n
Cc1ccc(NC(=O)Cn2nc3ccc(SC(C)(C)C)nn3c2=O)c(C)c1	x	x	n	x	x
CCn1nc(C(=O)OCC(=O)c2c[nH]c3ccccc23)c2ccccc2c1=O	n	38.0	n	44.7	n
O=C(Nc1ccccc1C(F)(F)F)N1CCN(c2ccc3nnc(-c4ccc(F)cc4)n3n2)CC1	n	n	n	n	n
CCOC(=O)N1CCN(C(=O)CCCn2c(=S)[nH]c3ccccc3c2=O)CC1	n	n	n	n	n
CCOC(=O)CSc1nnc(CNC(=O)c2ccc(S(=O)(=O)N3CCOCC3)cc2)n1C	n	n	n	n	n
CC(C)CCOc1cccc(OCC(=O)N(C)C2CCS(=O)(=O)C2)c1 (stereo not given)	n	n	n	n	16885
COCc1nc(-c2ccccn2)n[nH]1	x	x	68	x	x
C=CCOc1ccccc1/C=C/C(=O)O	n	n	n	n	22958
CC(C)CNS(=O)(=O)c1ccc2c(c1)OCCO2	n	n	n	n	24162
NC(=O)C1CCN(C(=O)Cc2csc(Nc3ccccc3)n2)CC1	x	x	n	x	x
CCOc1cc(C(c2c(C)[nH][nH]c2=O)c2c(C)[nH][nH]c2=O)cc([N+](=O)[O-])c1O	n	n	n	n	n
SMILES	BoNT-F LC inh	Anthrax LF prot	PriA SSB inh	BoNT-A LC inh2	Bead autofluor
COC(=O)c1ccc2c(=O)n(CC(=O)N3CCN(c4ccc(F)cc4)CC3)c(=S)[nH]c2c1	x	x	n	x	x
O=C(NCc1ccc2c(c1)OCO2)[C@@H]1COCC(=O)N1Cc1cccs1	x	x	n	x	x
COc1cc2c(cc1OC)C(c1cccs1)CC(=O)N2 (stereo not given)	n	n	n	n	n
O=C(C(c1ccccc1)c1ccccc1)N1CCN(Cc2ccsc2)CC1	x	x	n	x	x
CCC(C(=O)NCCn1ncc2c(=O)n(Cc3ccccc3F)cnc21)c1ccccc1 (stereo not given)	x	x	n	x	x
CCOCC(O)CS(=O)Cc1ccccc1 (stereo not given)	n	n	n	n	24995
Cc1ccc(Nc2nc(N)nc(CN3CCN(Cc4ccc5c(c4)OCO5)CC3)n2)cc1Cl	n	n	n	n	23185
Cc1ccc2sc(NC(=O)CSc3nc(C)cc(C)c3C#N)nc2c1	n	n	n	u	22663
Cc1cccc[n+]1CC(=O)Nc1ccccc1	36.7	n	n	n	n
COc1ccc(C(C)=NNC(=O)CNC(=O)CCc2ccccc2)c(OC)c1	x	x	n	x	x
O=C(CN1CCN(c2ccccc2)CC1)Nc1c(C(=O)C2CC2)oc2ccccc12	n	n	n	u	20951
O=C(NC12CCC(O)C(SC1)/C2=N/O)c1ccccc1 (stereo not given)	n	n	x	n	19906
CC(=O)NCCNC(=O)[C@H](Cc1ccccc1)NC(=O)c1cccs1	n	n	n	u	20647
NC(Cc1ccc([N+](=O)[O-])cc1)=NOC(=O)c1ccco1	x	x	n	x	x
O=[N+]([O-])c1cccc(C=NN=Cc2ccccc2)c1	x	x	n	x	x
O=C(NCCc1ccccc1)C(=O)Nc1cccc(N2CCCC2=O)c1	x	x	n	x	x
CC1Oc2ccccc2OC1C(=O)Nc1nnc(C2CCCCC2)o1 (stereo not given)	x	x	n	x	x
COc1ccc(-n2nnnc2SCC(=O)N(C)C2CCS(=O)(=O)C2)cc1 (stereo not given)	n	n	n	n	n
Cc1c([N+](=O)[O-])cc(S(=O)(=O)NCCOc2cccc(C(F)(F)F)c2)cc1[N+](=O)[O-]	x	x	39	x	x
O=c1cc(C(F)(F)F)nc(-c2ccccc2)[nH]1	n	n	n	u	21831
O=C(NC1CC1)c1cccc(Nc2ccc(-c3ccc4c(c3)OCCO4)nn2)c1	n	n	n	n	21941
COc1ccc(CN2CCN(S(=O)(=O)c3ccc(F)cc3)CC2)c(OC)c1OC	n	n	n	n	21826
O=c1c2ccccc2sn1-c1cc(S(=O)(=O)N2CCOCC2)ccc1N1CCCC1	n	n	n	u	20573
CCCCCn1c(NS(=O)(=O)c2ccc3ccccc3c2)c(S(=O)(=O)c2ccc(C)cc2)c2nc3ccccc3nc21	x	x	62	x	x
COC(=O)Cn1cnc2c(C#N)c3n(c2c1=O)CCCCC3	n	n	n	n	23066
SMILES	BoNT-F LC inh	Anthrax LF prot	PriA SSB inh	BoNT-A LC inh2	Bead autofluor
Cc1cccc(N2C(=O)CC(N3CCN(C(=O)c4ccccc4)CC3)C2=O)c1 (stereo not given)	n	n	n	n	23162
CC(C)(Oc1ccc(Cl)cc1)C(=O)N1CCC2(CC1)CC(=O)c1ccccc1O2	x	x	n	x	x
Cn1cnnc1SCC(=O)c1ccc2c(c1)OCCO2	n	n	n	n	16723
CC(C)c1[nH]nc2c1C(c1cccc(OC(=O)N3CCOCC3)c1)C(C#N)=C(N)O2 (stereo not given)	n	n	n	n	n
CCCC(C(=O)NC1CCCC1)N(C(=O)Cn1nnc(-c2ccc(C)o2)n1)C1CCCC1 (stereo not given)	n	n	n	n	25114
CC(=O)c1cccc(NC(=S)NC(=O)CC(C)(C)C)c1	n	n	n	n	25347
CC1(C)Cc2ccccc2-c2nnc(SCC(=O)N3CCc4ccccc43)n21	n	n	n	n	24428
CCCCCn1c(NS(=O)(=O)c2ccc(C)cc2)c(S(=O)(=O)c2ccc(C)cc2)c2nc3ccccc3nc21	x	x	67	x	x
Cc1ccc(NC(=O)CSc2nc3c(c(=O)[nH]2)CCC3)cc1C	n	n	n	n	17130
Oc1cc(NCc2ccc(F)cc2)cc2cccnc12	n	n	n	n	n
COC(=O)c1c(NC(=O)CN2CCN(Cc3ccc4c(c3)OCO4)CC2)sc(C)c1C	n	n	n	n	u
COC(=O)c1ccc(C(=O)OC)nc1	35.4	n	n	n	n
CC1(C)CC(NCCN2CCN(C3=CC(=C(C#N)C#N)CC(C)(C)C3)CC2)=CC(=C(C#N)C#N)C1	n	n	n	n	n
CC1=C(C(=O)N2CCOCC2)C(c2ccsc2)C2=C(CCCC2=O)N1 (stereo not given)	n	n	n	n	22793
